Source: PubChem BioAssay (National Center for Advancing Translational Sciences (NCATS))
A selection: hits, their analogues and other compounds. The true share with any hit is near 0.97%.
CCT chaperon mod: High-Throughput Screening for Modulators of Cytosolic Chaperonin Activity; AID 651819, 2012; 360,000 compounds, 0.3% hits; purified chaperonin ATPase assay, HTRF ADP detection, 30 min; activity change, % (concentration not given with the values), hits read low; in the data active = activity change below about -30%
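First, chaperonin was dispensed at 40 nM or 20 nM final depending on batch activity. Next, compounds were pinned at 76 uM and ATP added at 10 uM. After 30 min at 37 °C, ADP detection reagents ran 30 min at ambient temperature.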
MBNL1-CUG inh: qHTS Assay for Inhibitors of MBNL1-poly(CUG) RNA binding | TR-FRET MBNL1-His/biotin-(CUG)12 binding, 665/545 ratio | Potency, µM (highest dose often 57.5 µM), most hits filed as inhibitors | 280,000 compounds, 0.036% hits | AID 2675, 2010; active = well fitted inhibition curve with a large enough effect in the signal ratio, with a control signal flat, not every such curve was filed as active; inconclusive = small, poorly fitted or top-dose-only effect, or effect the other way, or a change in a side signal; inactive = no such curve, though single readings can be large or run the other way; the % refers to the signal ratio
Target sequence (Q9NR56 whole entry, looked up): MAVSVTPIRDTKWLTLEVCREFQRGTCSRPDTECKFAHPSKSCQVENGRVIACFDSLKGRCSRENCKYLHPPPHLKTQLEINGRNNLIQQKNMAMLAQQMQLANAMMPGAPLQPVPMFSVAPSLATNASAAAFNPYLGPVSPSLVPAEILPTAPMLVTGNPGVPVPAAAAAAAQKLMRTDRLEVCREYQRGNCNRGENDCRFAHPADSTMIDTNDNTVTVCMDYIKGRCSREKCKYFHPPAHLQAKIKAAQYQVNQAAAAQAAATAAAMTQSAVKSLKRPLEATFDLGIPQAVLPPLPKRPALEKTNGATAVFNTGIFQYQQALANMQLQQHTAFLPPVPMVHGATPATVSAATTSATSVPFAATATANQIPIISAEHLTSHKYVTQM
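His-tagged MBNL1 binding to biotinylated (CUG)12 RNA was measured by TR-FRET using terbium anti-His antibody (0.055 ng/ul final) and streptavidin-XL665 (5 nM final). Compounds were titrated 92 nM to 58 uM; 60 min at room temperature.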
uPA surface inh: qHTS for Inhibitors of Cell Surface uPA Generation; Potency, µM (top dose mostly 38.3 µM), actives largely listed as inhibitors; cell surface uPA generation assay, qHTS; 330,000 compounds, 0.31% hits; active = well fitted inhibition curve with a large enough effect; inconclusive = small, poorly fitted or top-dose-only effect; inactive = no such curve, though single readings can be large or run the other way; tested in mouse RAW 264.7 cells; also: nearly all actives have a fitted effect of over 55% in size
pAkt inh: HTS Assay for Inhibitors of Akt Phophorylation: Primary Screen; AID 651550, 2012; 360,000 compounds, 0.32% hits; Neuro2A IGF-stimulated pAkt S473 HTRF, 20 min; active compounds read low; activity change, % for hits at 50 µM; in the data active = activity change below about -80%; inconclusive = mostly about -51% to -80%
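Single-point screen (50 µM final compound) in Neuro2A cells stimulated 20 min with 6 nM IGF at 37 deg C. After lysis, Ser473-phosphorylated Akt read by HTRF (ex 330 nm, em 615/665 nm) as the 665/615 ratio.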
MmCpn inh: Inhibitors of TCP-1 ring complex (TRiC) of Methanococcus maripaludis (MmCpn): qHTS. purified Mm-Cpn ATPase, ADP Transcreener TR-FRET. Potency, µM (titrated, usually from 76.9 µM), usual class: inhibitors. 330,000 compounds, 0.031% hits. AID 504842, 2011; also: nearly all actives have a fitted effect of over 80% in size
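Purified archaeal Mm-CPN (25nM final) preincubated 10 min at 37degC with compound, then 10uM ATP for 30 min at 37degC; ADP measured by HTRF Transcreener TR-FRET; buffer 30 mM TRIS pH 7.4, 100mM KCl, 5mM MgCl2, 1mM DTT.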
Epigenetic derep: Quantitative High-Throughput Screen for Regulators of Epigenetic Control. murine LDR cells, GFP reporter derepression, 30 h. 280,000 compounds, 0.2% hits. Potency, µM (titrated, usually from 53.9 µM), most hits filed as activators; also: nearly all actives have a fitted effect of over 60% in size
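Derepression of a silenced CMV-GFP reporter in murine LDR cells is scored by enumerating GFP-positive cells with a laser-scanning microplate cytometer after 30 hours of treatment at 37 C.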
Of the large screens only hits and unclear results are named; the others gave an inactive call. Unless noted, calls follow the shape of the dose curve; as a rule, active = well fitted curve in the direction sought with a large enough effect; inconclusive = small, poorly fitted or top-dose-only effect, or another doubt; inactive = no such curve, though single readings can be large; an effect the other way counts as inactive or inconclusive.

CCOC(=O)/C(=C/C=C1\Sc2cc(OCC)c(OCC)cc2N1CC)C(C)=O	Epigenetic derep 22µM (no result: MBNL1-CUG inh)
Cc1ccc2nc(-c3ccc(SCC(=O)O)nc3)[nH]c2c1	none
COc1ccc([C@H]2[C@H](C(=O)C(C)(C)C)N3N=Cc4ccccc4C3[C@]23N=C(c2ccccc2)OC3=O)cc1OC (stereo not given in full)	pAkt inh -106%
CC1CN(C(=O)c2ccc(NS(=O)(=O)c3ccc(C(C)(C)C)cc3)cc2)CC(C)O1 (stereo not given)	none (no result: Epigenetic derep)
C=CC(C)(C)c1c(O)c(CC=C(C)C)c(O)c2c(=O)c3ccc(O)c(O)c3oc12	uPA surface inh 11µM (no result: MBNL1-CUG inh, MmCpn inh, Epigenetic derep)
O=C1c2ccccc2S(=O)(=O)c2cc(N3CCOCC3)ccc21	uPA surface inh 2.5µM (no result: MBNL1-CUG inh, MmCpn inh, Epigenetic derep)
CCOC(=O)COc1ccc(/C=C(\C#N)c2nc3ccc(C)cc3[nH]2)cc1OC	none (no result: CCT chaperon mod, MBNL1-CUG inh, uPA surface inh, pAkt inh, MmCpn inh)
Cc1ccc(NC(=O)C2CCCN2C(=O)NCc2ccccc2)cc1 (stereo not given)	MmCpn inh inconclusive
O=C(O)CCSCCC(=O)O	pAkt inh -106%
CC1CCC2C(=O)N3CCCC3C(=O)N2C1c1ccc(Br)cc1 (stereo not given)	none (no result: CCT chaperon mod, MBNL1-CUG inh, uPA surface inh, pAkt inh, MmCpn inh)
O=C(N/N=C/c1ccccc1O)c1ccncc1	uPA surface inh 7.1µM (no result: MBNL1-CUG inh, Epigenetic derep)
Cc1ccsc1/C=C1\Oc2cc(O)ccc2C1=O	none (no result: MBNL1-CUG inh, uPA surface inh, MmCpn inh, Epigenetic derep)
O=C(CSc1nnnn1C1CCCCC1)Nc1ccc(F)cc1	none
CC(=O)Nc1ccc(NC(=O)N2CCCCC2)cc1	none
COc1cc(OC)c2c(-c3cccc(-c4ccc(OC(F)(F)F)cc4)c3)cc(=O)oc2c1	none (no result: MBNL1-CUG inh)
N#C/C(=C\c1ccc(N2CCOCC2)cc1)c1ccccc1	MBNL1-CUG inh inconclusive
COc1cc(OC)c(OC)cc1/C=N/Nc1nc2ccccc2[nH]1	none (no result: MBNL1-CUG inh)
CN1CCN(c2ccc(-c3cc(O)c4ncccc4c3)cc2)CC1	none (no result: CCT chaperon mod, MBNL1-CUG inh, uPA surface inh, pAkt inh, Epigenetic derep)
CC12C=C(/C=C/C=C/c3ccco3)C(C)(C1)C(/C=C/c1ccco1)CC2=O (stereo not given)	none (no result: CCT chaperon mod, MBNL1-CUG inh, uPA surface inh, pAkt inh, MmCpn inh)
Cc1[nH]c2ccccc2c1/C=C/c1nc2ccccc2c(=O)n1-c1cccc([N+](=O)[O-])c1	none (no result: MBNL1-CUG inh)
CCCCCCN1C(=O)CC(NC(=O)OCC2c3ccccc3-c3ccccc32)C/C=C\C1C(C)C (stereo not given)	uPA surface inh inconclusive (no result: MBNL1-CUG inh, Epigenetic derep)
CN(CC(=O)Nc1cccc(F)c1)C(=O)c1ccc2c(c1)CC(c1ccccc1)OC2=O (stereo not given)	uPA surface inh 3.98µM (no result: MBNL1-CUG inh, Epigenetic derep)
COc1cc2oc3cc(C#Cc4ccc(N)cc4)ccc3c(=O)c2cc1OC	uPA surface inh 4µM (no result: MBNL1-CUG inh, MmCpn inh, Epigenetic derep)
O=C1[C@@H]2CSC(c3ccc(F)cc3)N2C(=O)N1c1ccc(Cl)cc1 (stereo not given in full)	none (no result: CCT chaperon mod, MBNL1-CUG inh, uPA surface inh, pAkt inh, MmCpn inh)
CCN(CC)c1ccc(/C=C/c2cc(-c3ccccc3)c3ccccc3n2)cc1	MmCpn inh 35µM, Epigenetic derep 3.2µM
Nc1sc2c(c1C(=O)NC1CCS(=O)(=O)C1)CCC2 (stereo not given)	pAkt inh -130%
CCOC(=O)Cc1nnc(Nc2cccc(C)c2)c2ccccc12	pAkt inh -109% (no result: MmCpn inh)
Cc1cc2nnc(SCC(=O)Nc3cc(S(=O)(=O)N4CCOCC4)ccc3Cl)n2c2ccccc12	CCT chaperon mod -53.3
Cc1cc(C)cc(C(=O)NCCn2cc(SCC(=O)N3CCOCC3)c3ccccc32)c1	CCT chaperon mod -32
CCOc1ccc(-c2[nH]ncc2Oc2ccccc2OCC)c(O)c1	CCT chaperon mod -73
COc1cc(/C=C(\C#N)c2nc3ccc(C)cc3[nH]2)c([N+](=O)[O-])cc1OC	MBNL1-CUG inh inconclusive
Clc1ccc(CSc2nc3ccncc3[nH]2)cc1	uPA surface inh 0.45µM
Cc1ccc(C)c(NC(=O)c2cc3c([nH]c4ccccc43)c(C)n2)c1	pAkt inh -101.3%
